The values below come from PubChem BioAssay (EPA / NIEHS).

Inconclusive results are not listed. Activity calls are given as the source filed them. How the source made its calls, unless noted: active means hit-call score of the fitted dose curve at least 0.9, where 1 is the maximum; inconclusive means response in the unintended direction; inactive means score below 0.9.

Assay [1] concerns the target THRA (gene 7067) (UniProt P10827). Nature of the assay: TOX21_TRA_COA_Agonist_Followup_ratio: Tox21 Thyroid Hormone Receptor alpha Agonism through Coactivator Recruitment Follow-Up Assay, Ratio (AID 2283948; active means hit-call score of the fitted dose curve at least 0.9, where 1 is the maximum; inactive means score below 0.9). Put shortly:
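Agonist-mode biochemical TR-FRET with TRα LBD and SRC-2 coactivator peptide; activity expressed as percent of T3 response over DMSO baseline.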

For assay [2], the target named is THRB (gene 7068) (UniProt P10828). Nature of the assay: TOX21_TRB_BLA_Agonist_Followup_ratio: Tox21 Thyroid Hormone Receptor beta Agonism Beta-lactamase (BLA) Follow-Up Assay, Ratio (AID 2283954). The method in brief: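 Agonist mode: compounds (11-point, triplicate) incubated 18 h with HEK293T cells carrying GAL4-DBD/human TRβ-LBD and UAS-β-lactamase. Blue/green (460/530 nm) FRET ratio read after 2 h CCF4-AM loading; CellTiter-Glo viability run in the same plates.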

The target is the same in assay [3]. Nature of the assay: TOX21_TRB_COA_Agonist_Followup_ratio: Tox21 Thyroid Hormone Receptor beta Agonism through Coactivator Recruitment Follow-Up Assay, Ratio (AID 2283963; active means hit-call score of the fitted dose curve at least 0.9, where 1 is the maximum; inactive means score below 0.9). Put shortly: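 Cell-free TR-FRET coactivator recruitment: GST-tagged TRβ LBD (5.0 nM) with 0.10% BSA incubated with compound, then fluorescein-SRC-2 peptide (200 nM) and Tb-anti-GST antibody (2 nM) added. 520:495 nm ratio normalized to DMSO (0%) and T3 (100%).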

The target in assay [4] is Retinoic acid receptor RXR-alpha (Homo sapiens) (UniProt P19793). Nature of the assay: TOX21_TR_RXR_BLA_Agonist_Followup_ratio: Tox21 Thyroid Hormone Receptor beta Retinoid X Receptor alpha (RXRa) Agonism Beta-lactamase (BLA) Follow-Up Assay, Ratio (AID 2283968). Put shortly: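 Agonist mode: compounds given to RXRa-bla HEK293T cells at 11 concentrations, triplicate, 16 h at 37C/5% CO2. Readout is the 460:530 nm blue/green ratio after 2 h substrate loading at room temperature; DMSO baseline, 9-cis retinoic acid control.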

Assay [5] can be described thus: TOX21_TR_RXR_BLA_Agonist_Followup_viability: Viability Assessment in the Tox21 Thyroid Hormone Receptor beta Retinoid X Receptor alpha (RXRa) Agonism Beta-lactamase (BLA) Follow-Up Assay (AID 2283970). Put shortly: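 CellTiter-Glo ATP luciferase read-out of cell viability, multiplexed with the beta-lactamase reporter run. RXRa-bla HEK293T cells in charcoal-stripped serum medium were exposed 16 h at 37C; data fitted both directions relative to DMSO.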

The target in assay [6] is T1, Thyroid hormone receptor alpha (Rattus norvegicus) + Thyroid hormone receptor beta (Rattus norvegicus) (UniProt P18113+P63059). Put plainly: TOX21_TR_LUC_GH3_Agonist_Followup: Tox21 GH3 Thyroid Hormone Receptor Agonism Luciferase Follow-Up Assay (AID 2283939). The method in brief:
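Agonist-mode confirmatory run: 15 concentrations (5 nM to 92 uM final) on GH3 rat pituitary cells, 24 h at 37C/5% CO2, T3 as positive control. Luminescence read with ONE-Glo after 30 min.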

Assay [7] is described as follows: TOX21_PR_LUC_Followup_Antagonist_viability: Viability Assessment in the Tox21 HEK293 Progesterone Receptor (PR) Antagonism Luciferase Follow-Up Assay (AID 2283940). The method in brief:
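Viability counter-readout: cellular ATP measured by luciferase luminescence after 16 h compound exposure at 37C of HEK293-PR-A-luc cells, which had been cultured in charcoal-stripped serum and seeded 5 h beforehand.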

Assay [8] can be described thus: TOX21_PR_LUC_Followup_Agonist_viability: Viability Assessment in the Tox21 HEK293 Progesterone Receptor (PR) Agonism Luciferase Follow-Up Assay (AID 2283941).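 Further: loss of signal means cytotoxicity so actives lower viability.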 Put shortly: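 Cytotoxicity counter-readout in the PR-A luciferase reporter line HEK293, with 16 h compound exposure at 37C after cells were cultured in charcoal-stripped serum. Cellular ATP quantified by CellTiter-Glo luminescence.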

Assay [9] deals with T1, Thyroid hormone receptor alpha (Rattus norvegicus) + Thyroid hormone receptor beta (Rattus norvegicus). Nature of the assay: TOX21_TR_LUC_GH3_Antagonist_Followup: Tox21 GH3 Thyroid Hormone Receptor Antagonism Luciferase Follow-Up Assay (AID 2283942). The method in brief: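 Loss of T3-driven (1.0 nM final) reporter activity in GH3 cells was read by ONE-Glo luminescence after 24 h incubation at 37C; 15-point compound series spanned 92 uM to 5nM final, 1,500 cells/well.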

Assay [10] can be described thus: TOX21_TRB_BLA_Antagonist_Followup_viability: Viability Assessment in the Tox21 Thyroid Hormone Receptor beta Antagonism Beta-lactamase (BLA) Follow-Up Assay (AID 2283961). The method in brief: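 In the same wells as the reporter read, cell health was gauged by CellTiter-Glo ATP luminescence, with signal loss indicating reduced viability. Cells had been exposed to test compounds for 18 h.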

Assay [11] concerns the target THRB (gene 7068) (UniProt P10828). Put plainly: TOX21_TRB_COA_Antagonist_Followup_ratio: Tox21 Thyroid Hormone Receptor beta Antagonism through Coactivator Recruitment Follow-Up Assay, Ratio (AID 2283967). Put shortly: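 Coactivator recruitment to the GST-tagged TRb ligand-binding domain (5.0 nM) was read as the 520/495 nm TR-FRET ratio, using 200 nM fluorescein SRC-2 peptide and 2 nM terbium anti-GST. Scaled between DMSO and T3 wells; loss of signal fitted.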

The next assay has as its target PGR (gene 5241) (UniProt P06401). Put plainly: TOX21_PR_LUC_Followup_Antagonist: Tox21 HEK293 Progesterone Receptor (PR) Antagonism Luciferase Follow-Up Assay (AID 2283938).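 Further: curve fitted upward as signal gain over DMSO baseline despite antagonist label.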 Put shortly: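 Luciferase reporter in HEK293-PR-A-luc cells: 16 h compound treatment at 37C, ONE-Glo luminescence detection, DMSO as negative control and baseline.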
The nature of assay [12]: CCTE_Harrill_HTTr_Viability_DMEM_6hr: (Pilot) CCTE's 6-hour Cell Viability Assessment for the High-Throughput Transcriptomics (HTTr) Platform, in MCF-7 cells cultured in DMEM + 10% fetal bovine serum, Harrill Lab (AID 2283973; active means hit-call score of the fitted dose curve at least 0.9, where 1 is the maximum; inactive means score below 0.9). The method in brief:
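Propidium iodide uptake imaged by high-content analysis after six hours of chemical treatment in an eight-concentration series. Cells: MCF-7 grown in DMEM with 10% fetal bovine serum; DMSO as baseline.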

A short description of assay [13]: CCTE_Harrill_HTTr_Viability_DMEM_12hr: (Pilot) CCTE's 12-hour Cell Viability Assessment for the High-Throughput Transcriptomics (HTTr) Platform, in MCF-7 cells cultured in DMEM + 10% fetal bovine serum, Harrill Lab (AID 2283974; active means hit-call score of the fitted dose curve at least 0.9, where 1 is the maximum; inactive means score below 0.9). The method in brief:
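Propidium iodide dye exclusion imaged by high-content microscopy after 12 h chemical exposure (eight concentrations) of MCF-7 cells grown in DMEM plus 10% FBS; values fitted in both directions relative to DMSO.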

A short description of assay [14]: CCTE_Harrill_HTTr_Viability_DMEM_24hr: (Pilot) CCTE's 24-hour Cell Viability Assessment for the High-Throughput Transcriptomics (HTTr) Platform, in MCF-7 cells cultured in DMEM + 10% fetal bovine serum, Harrill Lab (AID 2283975; active means hit-call score of the fitted dose curve at least 0.9, where 1 is the maximum; inactive means score below 0.9). Put shortly: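 Pilot study: propidium iodide dye exclusion, imaged by high content microscopy, after 24 h compound exposure (eight concentrations) in MCF-7 cultured in DMEM + 10% fetal bovine serum; DMSO served as negative control and baseline.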

The nature of assay [15]: CCTE_Harrill_HTTr_Viability_PRF_DMEM_6hr: (Pilot) CCTE's 6-hour Cell Viability Assessment for the High-Throughput Transcriptomics (HTTr) Platform, in MCF-7 cells cultured phenol red-free DMEM + 10% charcoal-stripped fetal bovine serum, Harrill Lab (AID 2283976; active means hit-call score of the fitted dose curve at least 0.9, where 1 is the maximum; inactive means score below 0.9). Put shortly: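 Membrane integrity by high-content imaging of propidium iodide uptake, six hours after dosing with eight concentrations. Cells: MCF-7 grown in phenol red-free DMEM plus 10% charcoal-stripped serum; DMSO serves as baseline for bidirectional fits.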

Assay [16] can be described thus: CCTE_Harrill_HTTr_Viability_PRF_DMEM_12hr: (Pilot) CCTE's 12-hour Cell Viability Assessment for the High-Throughput Transcriptomics (HTTr) Platform, in MCF-7 cells cultured in phenol red-free DMEM + 10% charcoal-stripped fetal bovine serum, Harrill Lab (AID 2283977; active means hit-call score of the fitted dose curve at least 0.9, where 1 is the maximum; inactive means score below 0.9). Put shortly: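 Membrane integrity was scored via propidium iodide dye exclusion imaging, fitted in both directions relative to DMSO. Compounds ran as eight-point dilutions for 12 hours on MCF-7 grown in phenol red-free DMEM plus 10% charcoal-stripped serum.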

The target of assay [17] is THRA (gene 7067) (UniProt P10827). Nature of the assay: TOX21_TRA_COA_Antagonist_Followup_ratio: Tox21 Thyroid Hormone Receptor alpha Antagonism through Coactivator Recruitment Follow-Up Assay, Ratio (AID 2283953). Put shortly: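 GST-TRα LBD 2.5 nM, BSA 0.10%, + cpd; then FITC-SRC-2 peptide 200 nM + Tb-anti-GST Ab 2 nM. TR-FRET ratio 520/495 nm. Norm: DMSO = 0%, T3 = 100%.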

Assay [18] addresses THRB (gene 7068) (UniProt P10828). Put plainly: TOX21_TRB_BLA_Antagonist_Followup_ratio: Tox21 Thyroid Hormone Receptor beta Antagonism Beta-lactamase (BLA) Follow-Up Assay, Ratio (AID 2283958). Put shortly: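 Beta-lactamase reporter ratio (460/530 nm, CCF4-AM substrate, 2 h room temperature) was read in TRb-bla HEK293T cells after 18 h compound treatment (11 concentrations, triplicate) at 37C in 2% charcoal-stripped FBS medium. Loss of signal fitted against DMSO.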

Assay [19] addresses Retinoic acid receptor RXR-alpha (Homo sapiens) (UniProt P19793). Nature of the assay: TOX21_TR_RXR_BLA_Antagonist_Followup_ratio: Tox21 Thyroid Hormone Receptor beta Retinoid X Receptor alpha (RXRa) Antagonism Beta-lactamase (BLA) Follow-Up Assay, Ratio (AID 2283972). Put shortly: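 Compounds were tested in triplicate at 11 concentrations on RXRa-bla HEK293T cells for 16 h. Substrate cleavage ratio, normalized to DMSO, gave the endpoint.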

Sequence of Retinoic acid receptor RXR-alpha (Homo sapiens) (P19793 whole entry, looked up): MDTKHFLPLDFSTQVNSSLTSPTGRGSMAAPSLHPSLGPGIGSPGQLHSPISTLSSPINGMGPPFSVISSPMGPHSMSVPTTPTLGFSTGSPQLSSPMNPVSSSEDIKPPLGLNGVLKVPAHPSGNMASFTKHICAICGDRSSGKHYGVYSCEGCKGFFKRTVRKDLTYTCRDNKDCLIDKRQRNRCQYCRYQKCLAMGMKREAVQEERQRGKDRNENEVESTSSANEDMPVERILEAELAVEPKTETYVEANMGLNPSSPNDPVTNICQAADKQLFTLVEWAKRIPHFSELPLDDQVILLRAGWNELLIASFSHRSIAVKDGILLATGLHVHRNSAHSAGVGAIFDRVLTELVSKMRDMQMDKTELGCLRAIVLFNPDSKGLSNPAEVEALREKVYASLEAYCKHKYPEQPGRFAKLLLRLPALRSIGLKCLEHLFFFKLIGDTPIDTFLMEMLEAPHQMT
Sequence of THRA (gene 7067) (P10827 whole entry, looked up, the tested form may be a part): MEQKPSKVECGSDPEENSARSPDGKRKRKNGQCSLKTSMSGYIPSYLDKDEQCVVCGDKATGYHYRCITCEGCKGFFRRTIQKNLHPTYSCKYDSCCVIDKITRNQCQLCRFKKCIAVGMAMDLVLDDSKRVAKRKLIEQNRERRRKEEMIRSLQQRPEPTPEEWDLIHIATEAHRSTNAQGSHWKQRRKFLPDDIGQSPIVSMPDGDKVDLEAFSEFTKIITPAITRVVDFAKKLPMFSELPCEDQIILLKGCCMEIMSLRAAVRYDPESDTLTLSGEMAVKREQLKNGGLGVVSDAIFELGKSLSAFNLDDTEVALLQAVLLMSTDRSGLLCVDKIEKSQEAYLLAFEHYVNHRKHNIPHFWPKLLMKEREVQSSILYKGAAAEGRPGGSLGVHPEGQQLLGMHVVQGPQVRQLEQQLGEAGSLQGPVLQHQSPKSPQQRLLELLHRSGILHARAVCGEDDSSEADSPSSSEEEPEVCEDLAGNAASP
Sequence of THRB (gene 7068) (P10828 whole entry, looked up, the tested form may be a part): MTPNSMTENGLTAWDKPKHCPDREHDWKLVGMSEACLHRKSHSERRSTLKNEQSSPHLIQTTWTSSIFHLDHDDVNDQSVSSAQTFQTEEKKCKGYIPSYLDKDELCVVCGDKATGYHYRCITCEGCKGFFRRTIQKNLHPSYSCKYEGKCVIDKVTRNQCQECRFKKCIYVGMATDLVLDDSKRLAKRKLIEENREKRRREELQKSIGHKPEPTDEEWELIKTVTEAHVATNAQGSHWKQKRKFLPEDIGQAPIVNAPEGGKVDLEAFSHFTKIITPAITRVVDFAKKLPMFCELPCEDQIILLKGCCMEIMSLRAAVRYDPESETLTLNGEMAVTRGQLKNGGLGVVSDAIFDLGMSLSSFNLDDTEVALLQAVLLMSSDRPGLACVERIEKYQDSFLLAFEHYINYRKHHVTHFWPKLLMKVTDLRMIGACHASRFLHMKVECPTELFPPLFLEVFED
Sequence of PGR (gene 5241) (P06401 whole entry, looked up): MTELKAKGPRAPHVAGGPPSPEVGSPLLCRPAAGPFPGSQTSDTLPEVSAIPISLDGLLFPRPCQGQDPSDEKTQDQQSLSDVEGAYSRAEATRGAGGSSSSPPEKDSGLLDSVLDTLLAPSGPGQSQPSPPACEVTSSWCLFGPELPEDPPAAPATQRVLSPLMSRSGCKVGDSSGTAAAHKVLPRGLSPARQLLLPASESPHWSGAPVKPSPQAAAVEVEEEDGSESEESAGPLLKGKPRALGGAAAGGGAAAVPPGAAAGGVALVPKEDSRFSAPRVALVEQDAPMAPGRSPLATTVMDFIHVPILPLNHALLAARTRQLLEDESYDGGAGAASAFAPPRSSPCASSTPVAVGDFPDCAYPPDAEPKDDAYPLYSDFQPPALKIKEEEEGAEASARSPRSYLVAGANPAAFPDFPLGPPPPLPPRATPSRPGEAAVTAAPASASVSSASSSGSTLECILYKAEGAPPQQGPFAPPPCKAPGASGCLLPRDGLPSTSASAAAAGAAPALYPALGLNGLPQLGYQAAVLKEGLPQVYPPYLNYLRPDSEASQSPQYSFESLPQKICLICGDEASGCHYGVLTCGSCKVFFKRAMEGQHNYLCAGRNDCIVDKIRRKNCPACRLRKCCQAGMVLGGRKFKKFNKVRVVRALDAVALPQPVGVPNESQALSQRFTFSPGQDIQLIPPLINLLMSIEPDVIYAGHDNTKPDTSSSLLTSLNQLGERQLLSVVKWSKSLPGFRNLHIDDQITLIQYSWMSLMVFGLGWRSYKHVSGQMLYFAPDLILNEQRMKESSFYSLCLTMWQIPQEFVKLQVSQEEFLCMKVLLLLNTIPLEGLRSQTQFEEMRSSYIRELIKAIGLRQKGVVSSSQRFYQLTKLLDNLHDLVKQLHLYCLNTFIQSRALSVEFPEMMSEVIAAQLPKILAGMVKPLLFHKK
T1 sequence (P63059 whole entry, looked up): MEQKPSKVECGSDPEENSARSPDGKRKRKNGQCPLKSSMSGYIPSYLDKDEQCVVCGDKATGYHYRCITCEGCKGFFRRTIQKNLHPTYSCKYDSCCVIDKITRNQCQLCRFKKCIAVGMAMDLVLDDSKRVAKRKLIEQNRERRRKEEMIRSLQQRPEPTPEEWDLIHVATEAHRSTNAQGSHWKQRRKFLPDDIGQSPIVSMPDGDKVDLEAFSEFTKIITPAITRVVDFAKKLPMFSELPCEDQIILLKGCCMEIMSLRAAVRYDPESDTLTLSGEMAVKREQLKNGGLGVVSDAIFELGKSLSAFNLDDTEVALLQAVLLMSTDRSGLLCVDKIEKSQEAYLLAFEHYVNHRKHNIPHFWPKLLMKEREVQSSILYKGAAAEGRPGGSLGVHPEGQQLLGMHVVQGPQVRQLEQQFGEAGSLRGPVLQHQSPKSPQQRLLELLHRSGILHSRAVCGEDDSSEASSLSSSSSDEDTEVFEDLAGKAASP
T1 sequence (P18113 whole entry, looked up): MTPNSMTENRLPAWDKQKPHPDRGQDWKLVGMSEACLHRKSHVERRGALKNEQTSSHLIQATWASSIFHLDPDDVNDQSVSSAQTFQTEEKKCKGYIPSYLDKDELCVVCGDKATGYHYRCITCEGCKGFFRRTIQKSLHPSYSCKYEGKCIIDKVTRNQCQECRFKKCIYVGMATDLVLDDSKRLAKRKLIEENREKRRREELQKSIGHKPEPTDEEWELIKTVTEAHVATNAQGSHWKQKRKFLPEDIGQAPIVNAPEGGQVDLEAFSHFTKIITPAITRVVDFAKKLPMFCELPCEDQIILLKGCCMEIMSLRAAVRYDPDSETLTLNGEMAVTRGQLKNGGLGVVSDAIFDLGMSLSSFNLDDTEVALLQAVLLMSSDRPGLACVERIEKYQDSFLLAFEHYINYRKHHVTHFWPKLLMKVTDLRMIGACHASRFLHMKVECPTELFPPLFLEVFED

The AC50 is the concentration at which the activity in the assay is half-maximal. Consider `O=c1[nH]cnc2c1ncn2[C@H]1CC[C@@H](CO)O1`, for which the result (in the assay with THRA (gene 7067) [1]; with THRB (gene 7068) [3]; in assay [4]; in [5]) was inactive. In the assay with THRB (gene 7068) [2], the AC50 is 9.78 µM (active).

In the case of `Cn1c(=O)c2[nH]cnc2n(C)c1=O`, the outcome (in assay [6]; with THRA (gene 7067) [1]; with THRB (gene 7068) [2]; in the assay with THRB (gene 7068) [3]; in [4]; in [5]) was inactive.

With `NC(=O)N(O)[C@@H]1COc2cc(OCc3ccccc3)ccc21`, the molecule was called inactive in [7] and in [8].

As for `Nc1ccn([C@@H]2O[C@H](CO)[C@@H](O)[C@@H]2O)c(=O)n1`, the outcome (in [9]; in assay [10]; in the assay with THRB (gene 7068) [11]) was inactive.

In the case of `CC(C)C(=O)Nc1ccc([N+](=O)[O-])c(C(F)(F)F)c1`, the outcome (with PGR (gene 5241); in assay [7]; in assay [8]; in [12]; in assay [13]; in assay [14]) was inactive. For the same molecule, the result in assay [15] and in assay [16] was inactive.

In the case of `Cc1nccn1-c1ccc(Sc2cccc(C3(C(N)=O)CCOCC3)c2)cc1`, the concentration at half-maximal activity (AC50) is 32.9 µM (active) in assay [9] and 21.5 µM (active) with THRB (gene 7068) [18]. For the same molecule, the outcome (with THRA (gene 7067) [17]; in assay [10]; in the assay with THRB (gene 7068) [11]; in assay [19]) was inactive.

Take `COc1cc2c(c(OC)c1OC)-c1ccc(OC)c(=O)cc1[C@@H](NC(C)=O)CC2`: the outcome (in assay [9]; in assay [10]; with THRB (gene 7068) [11]; in assay [19]) was inactive. Further, the AC50 in the assay with THRB (gene 7068) [18] was 0.0894 µM (active).
